RXFP1 antagonist – qHTS Assay for Antagonists of the Relaxin Receptor RXFP1; Relaxin receptor 1 (Homo sapiens), Q9HBX9; HEK293-RXFP1, relaxin-stimulated cAMP HTRF, 30 min; hits give low values; activity change, negative = inhibition, % at 57.5 µM; 350,000 compounds, 0.59% hits; AID 1259400, 2018;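 active means activity change of -60% or lower, but not beyond a set lower limit; inconclusive means change between -60% and -40%, or beyond the set limit; inactive means change above -40%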
Target sequence (Q9HBX9 whole entry, looked up): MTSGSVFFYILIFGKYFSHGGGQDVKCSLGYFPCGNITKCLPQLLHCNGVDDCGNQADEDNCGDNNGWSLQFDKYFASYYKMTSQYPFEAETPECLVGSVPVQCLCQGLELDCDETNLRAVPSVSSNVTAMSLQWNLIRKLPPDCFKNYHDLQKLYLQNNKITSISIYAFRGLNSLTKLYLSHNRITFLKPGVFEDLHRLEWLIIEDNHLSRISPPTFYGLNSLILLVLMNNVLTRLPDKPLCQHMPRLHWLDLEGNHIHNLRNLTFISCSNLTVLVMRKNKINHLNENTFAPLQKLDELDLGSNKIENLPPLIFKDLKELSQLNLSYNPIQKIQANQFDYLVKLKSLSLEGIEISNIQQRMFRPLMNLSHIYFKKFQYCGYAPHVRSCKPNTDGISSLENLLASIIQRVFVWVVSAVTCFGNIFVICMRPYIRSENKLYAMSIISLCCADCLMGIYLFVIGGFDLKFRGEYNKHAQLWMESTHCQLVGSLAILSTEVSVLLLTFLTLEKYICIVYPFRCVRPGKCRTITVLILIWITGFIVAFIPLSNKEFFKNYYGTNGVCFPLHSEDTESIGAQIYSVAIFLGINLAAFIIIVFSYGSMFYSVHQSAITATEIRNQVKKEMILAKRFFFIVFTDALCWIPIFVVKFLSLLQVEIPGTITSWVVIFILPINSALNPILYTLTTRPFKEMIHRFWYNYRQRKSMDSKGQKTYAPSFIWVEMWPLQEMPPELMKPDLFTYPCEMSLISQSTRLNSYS
pAkt inh – HTS Assay for Inhibitors of Akt Phophorylation: Primary Screen; Neuro2A IGF-stimulated pAkt S473 HTRF, 20 min; hits give low values; activity change, % for hits at 50 µM; 360,000 compounds, 0.32% hits; AID 651550, 2012; in the data active means activity change below about -80%; inconclusive means mostly about -51% to -80%
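Neuro2A cells in DMEM with 0.5% FBS, overnight at 37 deg C, given compound at single 50 µM final, then IGF (6 nM final) for 20 min at 37 deg C. Lysed; phospho-Akt Ser473 by HTRF after 24 h, 665/615 ratio.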
RXFP1 ag – qHTS Assay for Agonists of the Relaxin Receptor RXFP1. HEK293T-RXFP1 cAMP TR-FRET, 30 min; response scale: percent of porcine relaxin response, buffer zero. Potency, µM (series often up to 57.5 µM), without a hit: at the highest dose activation, actives largely listed as activators. 370,000 compounds, 0.3% hits. AID 2676, 2010; active means well fitted activation curve with a large enough effect; inconclusive means small, poorly fitted or top-dose-only effect; further: potency means the concentration at half of the fitted maximal effect; nearly all actives have a fitted effect of over 60% in size
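HEK293T cells stably expressing RXFP1 were pretreated with the PDE4 inhibitor Ro 20174, exposed to compounds for 30 min at 37C, lysed, and cAMP was read by TR-FRET. Data normalized to buffer (basal) and 29 nM porcine relaxin (100%).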
KCNH2 3.1 inh – qHTS for Inhibitors of KCHN2 3.1: Mutant qHTS; Potassium voltage-gated channel subfamily H member 2, brain isoform KCNH2 3.1 (human); U2OS KCNH2 3.1, thallium flux FluxOr; hits give low values; activity change, % (tested at about 1.8 µM); 340,000 compounds, 0.95% hits;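 active means maximum activity change below -70%; inconclusive means maximum activity change from -70% to -50%; inactive means maximum activity change above -50%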;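 further: thallium influx rate constant from kinetic fluorescence after stimulation buffer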
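U2OS cells transduced with KCNH2 3.1 mutant virus (1.77 x 10^8 /mL, 4 h), plated overnight at 37 C, loaded 45 min with FluxOr dye plus Red40 quencher. Thallium flux rate constant from kinetic reads after stimulation buffer, normalised to controls.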
hERG WT inh – qHTS for Inhibitors of KCHN2 3.1: Wildtype qHTS; Voltage-gated inwardly rectifying potassium channel KCNH2 (Homo sapiens), Q12809; activity change, % at 1.84 µM; U2OS, BacMam KCNH2, thallium flux FluxOr; hits give low values; 340,000 compounds, 0.37% hits;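 active means maximum activity change below -70%; inconclusive means maximum activity change between -70% and -50%; inactive means maximum activity change above -50%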
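U2OS cells transduced with wild-type KCNH2 virus are loaded with FluxOr dye for 45 min, and thallium flux is measured in kinetic reads before and after stimulation buffer. Rate constants are normalized to DMSO controls.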
* marks the source's active call; other numbers are inactive results; i = inactive; ? = inconclusive; nt = no result shown. A selection: hits, their analogues and other compounds. The true share with any hit is near 1.7%. On the % scale 0 is the no-effect control and ±100 the full control effect.

SMILES	RXFP1 antagonist	pAkt inh	RXFP1 ag	KCNH2 3.1 inh	hERG WT inh
COc1cc(C(=S)N2CCN(c3ccccc3Cl)CC2)cc(O)c1O	-17.0	i	-0.3%	-75.4*	-174.1*
CC1Cc2cc(S(=O)(=O)NCc3ccc(Cl)cc3)ccc2N1C(=O)C1CCC1 (stereo not drawn)	-1.8	nt	0.1%	nt	nt
O=S(=O)(c1ccc(=S)[nH]c1)N1CCCCC1	-22.5	i	0.3%	4.4	2.2
O=C1NC(c2ccccc2)C(c2ccccc2)N1 (stereo not drawn)	-9.4	i	nt	9.0	-0.5
Cc1ccc(Nc2nc(N)nc(CN3CCN(c4ccccc4F)CC3)n2)cc1	-10.0	i	7.0%	-86.3*	25.2
C/C(=N/N=C/c1ccc(N(C)C)cc1)c1ccccc1	17.1	i	0.3%	2.1	-1.4
CC(C)OC(=O)c1c(NC(=O)C2c3ccccc3Oc3ccccc32)sc2c1CCCC2	4.1	nt	22.4µM*	nt	nt
C=CCOC(=O)C(C#N)c1nc2ccccc2nc1N1CCN(Cc2ccc3c(c2)OCO3)CC1 (stereo not drawn)	-3.5	i	-1.5%	-103.3*	-110.9*
Cc1ccc(NC(=O)CSC(N)=O)cc1Cl	-8.8	i	0.9%	-1.8	-5.1
COc1ccc(OCCN(C)C(=O)c2cccc(S(=O)(=O)N(C)c3ccccc3)c2)cc1	-14.3	i	2.9%	-2.0	6.9
Cc1c(C(=O)N2CCN(c3ccc([N+](=O)[O-])cc3)CC2)oc2ccccc12	3.1	i	0.7%	-73.2*	-18.3
Cc1ccc(CNC(=O)c2nc(S(=O)(=O)Cc3ccc(C)cc3)ncc2Cl)cc1	nt	nt	1.4%	nt	nt
Cc1ccc(NC(=O)c2nc[nH]c2C(=O)Nc2ccc(C)cc2)cc1	0.9	i	-3.7%	10.0	-192.3*
CCCn1c(SCCc2ccccc2)nc2c1c(=O)[nH]c(=O)n2C	7.7	i	1.1%	-37.1	-1.2
Nc1[nH]ncc1-c1ccc(Cl)cc1	-8.5	i	0.5%	11.9	-4.5
COc1ccc(CNC(=O)c2ccc(S(=O)(=O)N3CC(C)CC(C)C3)cc2)cc1OC (stereo not drawn)	9.1	i	nt	6.7	-21.1
CC(=O)c1ccc(N2CCN(CC(O)COC(c3ccccc3)c3ccccc3)CC2)cc1 (stereo not drawn)	-79.2*	i	-3.2%	-14.1	5.3
COc1ccc2ccccc2c1CNC(=O)CC1C(=O)NCCN1CC(C)(C)C (stereo not drawn)	-3.4	i	5.8%	-15.5	-12.3
COc1ccc(C(=O)NC2CC2)cc1OC1CCN(C(C)CSC)CC1 (stereo not drawn)	0.1	i	0.4%	-73.6*	-16.3
CCOC(=O)CNC(=O)c1cc(-c2ccccn2)nc2c(C)c(Cl)ccc12	7.1	i	0.9%	-167.7*	-0.5
CCOC(=O)c1nnn(CC(=O)N2N=C(c3ccccc3)CC2c2ccccc2)c1C(=O)OCC (stereo not drawn)	3.9	-82.8%*	-0.9%	?	-36.8
S=C(NCCc1ccccc1)N1CCN(C23CC4CC(CC(C4)C2)C3)CC1	-27.9	i	-1.7%	-88.4*	-5.6
S=C(Nc1ccc(Cl)c(Cl)c1)NC1CCN(Cc2ccccc2)CC1	-60.8*	i	-0.2%	-13.9	17.9
O=C(CCN1CCN(C/C=C/c2ccccc2)CC1)Nc1ccccc1	11.9	i	-0.1%	-80.3*	-26.9
COc1ccc(NC(=S)NCCSc2ccc(Cl)cc2)c(OC)c1	-3.1	i	-2.6%	-7.6	0.3
SMILES	RXFP1 antagonist	pAkt inh	RXFP1 ag	KCNH2 3.1 inh	hERG WT inh
CCCCCCCNC(=O)C1(CC2CC(c3ccc(Cl)cc3)=NO2)CCN(C(=O)CCCCCBr)CC1 (stereo not drawn)	nt	i	-0.6%	-82.6*	-88.8*
CCC[C@@H](CN1CCC[C@H]1CN1C(N)=NC[C@@H]1Cc1ccccc1)N1C[C@@H](Cc2ccccc2)N(CCCC2CCCC2)C1=N	nt	i	nt	nt	nt
Cc1cc(C)c(S(=O)(=O)N2CCCc3ccccc32)c(C)c1	-7.2	i	2.3%	-94.8*	-6.5
O=c1c2cc(NC(=S)N3CCCC3)ccc2nc2n1CCCCC2	9.1	i	7.7%	12.9	4.2
Cc1ccc(Sc2ccc(CO)cc2[N+](=O)[O-])cc1	-17.9	i	-0.9%	7.0	1.8
COc1cc(C2C(C#N)=C(N)Oc3cc(C)n(CCc4ccccc4)c(=O)c32)cc2c1OCO2 (stereo not drawn)	4.6	-87.9%*	1.9%	-32.9	5.5
O=C(CCN=C1NS(=O)(=O)c2ccccc21)OCC(=O)c1ccc(F)c(F)c1	-20.5	i	0.7%	14.1	-5.2
CC(=O)CSc1nc(-c2cccs2)c(C#N)c(=O)[nH]1	22.4	i	14.1µM*	5.5	-18.1
COc1ccc(-c2nsc(NC(=O)c3oc4ccccc4c3C)n2)cc1	-21.1	nt	3.2%	nt	nt
CC(Sc1nnc(C(F)(F)F)n1C)C(=O)Nc1ccc(N2CCOCC2)cc1 (stereo not drawn)	-0.9	i	nt	-185.6*	-140.1*
CCOC(=O)c1cc(-c2ccc(OC)cc2)n(CCC(=O)NCCc2ccccc2)c1C	-62.0*	nt	-0.5%	nt	nt
CNc1ccc(/C=C(\C#N)C(=O)Nc2ccccn2)cc1[N+](=O)[O-]	18.7	i	17.8µM*	-0.1	-7.2
O=C(CN1CCN(S(=O)(=O)c2ccccc2)CC1)Nc1ccccc1C(=O)NC1CC1	3.3	i	-0.2%	?	1.8
Cc1ccc2cc(CN(Cc3ccco3)C(=S)NCC3CCCO3)c(=O)[nH]c2c1C (stereo not drawn)	nt	i	0.7%	-82.3*	-1.3
O=C(CCl)Nc1ccc(N=Nc2ccccc2)cc1	-9.8	i	-0.3%	6.2	nt
CCc1sc(C(C2C(=O)CC(C)(C)CC2=O)C2C(=O)CC(C)(C)CC2=O)cc1[N+](=O)[O-]	-98.4*	i	-3.8%	5.5	-2.4
Cc1ccc(C(=O)c2c[nH]cc2-c2ccccc2)cc1	-11.4	i	-2.5%	-6.4	0.3
Cc1oc(-c2ccc(F)cc2)cc1-c1nn2c(-c3ccoc3C)nnc2s1	-14.8	-108.8%*	2.3%	-2.4	1.4
O=S1(=O)c2ccc(Br)cc2N2CC[C@H](C2)N1Cc1ccc(Cl)cc1	nt	i	nt	-17.8	4.8
COc1ccc(NC(=O)CSc2nc(=O)n(CCN3CCOCC3)c3c2CCCC3)c(OC)c1	6.2	i	1.4%	-119.6*	11.7

Assay outcomes deposited in PubChem by National Center for Advancing Translational Sciences (NCATS).
